Experimental findings from PubChem BioAssay (NCI) are described below.

This is part of a sample that, as a whole, favours compounds with a hit. Of some 83,000 tested, about 20% had one in any assay.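 Single-dose data. Exposure time 48 hours. Values below 10 considered active.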 Values without a mark were called inactive. The source made the active and inactive calls.

Test systems include SK-MEL-2 melanoma; EKVX NSCLC; SN12C renal; UO-31 renal; ACHN renal; CAKI-1 renal; A498 renal; CCRF-CEM leukemia; MOLT-4 leukemia; TK-10 renal.
Holding throughout (assay): NCI-60 one-dose screen, 48 h (100 = growth as untreated, 0 = no growth, -100 = all killed)
Common to all, as to settings: 10 µM unless noted

`Fc1cccc(-c2[nH]nc3nc(Nc4cccnc4)sc23)c1`: the growth in the test with SK-MEL-2 melanoma is 46.6%; in the test on EKVX NSCLC, 57%; in the test on SN12C renal it was 58.5%; with UO-31 renal, 46.2%; with ACHN renal it was 61.5%; in the test on CAKI-1 renal, 21.4%. Besides, the growth is 84.2% in the test on A498 renal, 28.8% in the test with CCRF-CEM leukemia and 48.5% in the test with MOLT-4 leukemia.

As for `CC(=O)c1c(C)[nH]c(-c2nc3ccc(N4CCN(C)CC4)cc3[nH]2)c1-c1ccc2c(c1)OCCO2`, the growth in the test on SK-MEL-2 melanoma is 76.4%; in the test with EKVX NSCLC, 45.2%; with SN12C renal it was 58.5%; with UO-31 renal, 9.19% (active); with ACHN renal it was 29.3%; in the test on CAKI-1 renal, 13.3%. Also, the growth with A498 renal is 45.5%; with CCRF-CEM leukemia, 50.3%; with MOLT-4 leukemia it was 58.3%.

Turning to `CCCCn1c(-c2ccc(O)cc2)cn2c3c(=O)[nH]c(=O)n(C)c3nc12`, the growth is 45.8% with SK-MEL-2 melanoma; 85.9% in the test on EKVX NSCLC; 78% in the test with SN12C renal; 70.2% with UO-31 renal; 92.6% in the test with ACHN renal; 86.6% in the test on CAKI-1 renal. For the same compound, the growth in the test on A498 renal was 75.8%; in the test on CCRF-CEM leukemia it was 80%; with MOLT-4 leukemia it was 58.6%.

Turning to `O=C1CCC/C=C\C[C@H]2C=C(Cl)C(=O)/C2=C/C[C@H](CCCCC(F)(F)F)OC(=O)CCC/C=C\C[C@H]2C=C(Cl)C(=O)/C2=C/C[C@H](CCCCC(F)(F)F)O1`, the growth in the test with SK-MEL-2 melanoma was -45.5% [7.5 µM] (active); in the test with EKVX NSCLC it was 13.3% [7.5 µM]; in the test with SN12C renal, -27.1% [7.5 µM] (active); in the test with UO-31 renal it was -93.3% [7.5 µM] (active); with TK-10 renal, -23% [7.5 µM] (active); in the test with ACHN renal, -93.1% [7.5 µM] (active). The figures for the growth in the test on CCRF-CEM leukemia and in the test with MOLT-4 leukemia were 3.14% [7.5 µM] (active) and 1.97% [7.5 µM] (active), respectively.

Regarding `C=C(C)[C@@H]1CC[C@]2(C(=O)O)CC[C@]3(C)[C@H](CC[C@@H]4[C@@]5(C)C/C(=C/c6cccc(I)c6)C(=O)C(C)(C)[C@@H]5CC[C@]43C)[C@@H]12`, the growth with SK-MEL-2 melanoma was 11.2%; in the test on EKVX NSCLC, 24.9%; in the test on SN12C renal, 31.1%; in the test on UO-31 renal it was 23.6%; in the test on ACHN renal, 30.5%; in the test with CAKI-1 renal, 11.9%. Also, the results for the growth with CCRF-CEM leukemia and with MOLT-4 leukemia were 25.6% and 13%, respectively.

For the compound `Cc1cccc(C)c1NCc1nc(-c2ccccc2)n[nH]1`, the growth was 101% in the test with SK-MEL-2 melanoma; 95% with EKVX NSCLC; 105% in the test with SN12C renal; 90.6% in the test on UO-31 renal; 101% in the test with TK-10 renal; 96.8% with ACHN renal. For the same compound, the figures for the growth with CCRF-CEM leukemia and with MOLT-4 leukemia were 110% and 98%, respectively.

On to `COc1ccc(/C=C/C(=O)NCCO)cc1`, for which the growth was 103% in the test on SK-MEL-2 melanoma; 98.7% in the test with EKVX NSCLC; 108% in the test with SN12C renal; 84.6% with UO-31 renal; 101% in the test on ACHN renal; 90.8% in the test with CAKI-1 renal. For the same compound, the growth in the test on A498 renal is 85%; in the test with CCRF-CEM leukemia, 104%; with MOLT-4 leukemia, 101%.

Take `COC(=O)[C@]12CC[C@@H](C)[C@H](C)[C@@H]1C1=CC(=O)[C@@H]3[C@@]4(C)C[C@@H](O)[C@H](O)[C@@]5(C)COC(=C45)C[C@@]3(C)[C@]1(C)CC2`: the growth in the test on SK-MEL-2 melanoma was 33.6%; with EKVX NSCLC, 75.8%; in the test on SN12C renal, 55%; with UO-31 renal it was 65.8%; in the test with ACHN renal it was 69.5%; in the test with CAKI-1 renal, 71.1%. The growth with A498 renal was 37.5%; in the test with CCRF-CEM leukemia it was 59.7%; with MOLT-4 leukemia it was 24.6%.

As to `COCCNC1=C(Cl)C(=O)c2ccccc2C1=O`, the growth with SK-MEL-2 melanoma was 103%; with EKVX NSCLC it was 108%; in the test with SN12C renal, 95.2%; with UO-31 renal it was 115%; in the test on ACHN renal, 104%; with A498 renal, 81.3%. The growth was 99.7% in the test with CCRF-CEM leukemia and 108% with MOLT-4 leukemia.

For `COC(c1ccccc1)(c1ccccc1)c1ccccc1`, the growth in the test with SK-MEL-2 melanoma is 118%; in the test with EKVX NSCLC, 85.3%; in the test on SN12C renal, 97%; with UO-31 renal, 105%; in the test on ACHN renal, 101%; in the test with A498 renal, 104%. Further, the figures for the growth in the test on CCRF-CEM leukemia and in the test with MOLT-4 leukemia were 131% and 123%, respectively.

On to `COC(=O)[C@]12CC[C@@H](C)[C@H](C)[C@@H]1C1=CC(=O)[C@@H]3[C@@]4(C)C[C@@H](OC(C)=O)[C@H](OC(C)=O)[C@@](C)(COC(C)=O)[C@@H]4C(=O)C[C@@]3(C)[C@]1(C)CC2`, for which the growth is 75.6% in the test on SK-MEL-2 melanoma; 57.8% with EKVX NSCLC; 57.1% in the test on SN12C renal; 42.5% in the test with UO-31 renal; 31.8% in the test on ACHN renal; 30.5% in the test on CAKI-1 renal. Further, the growth in the test on A498 renal is 53%; in the test on CCRF-CEM leukemia it was 17%; in the test with MOLT-4 leukemia, 4.9% (active).

Consider `Cc1cc(N(CCCNc2ccnc3cc(Cl)ccc23)Cc2ccco2)nc(Cl)n1`, for which the growth was 65.4% in the test with SK-MEL-2 melanoma; 43.5% with EKVX NSCLC; 58.8% in the test with SN12C renal; 36.7% with UO-31 renal; 62.6% with TK-10 renal; 64.8% with ACHN renal. The growth in the test with CCRF-CEM leukemia is 67.3%; with MOLT-4 leukemia, 43.4%.

As to `Cc1ccsc1-c1ccc2c(c1)COC2(CCCN(C)C)c1ccc(F)cc1` (configuration not stated), the growth in the test on SK-MEL-2 melanoma was 85.4%; in the test with EKVX NSCLC, 65.6%; with SN12C renal it was 56.7%; with UO-31 renal, 39.3%; in the test with ACHN renal it was 62.1%; with CAKI-1 renal it was 38.4%. Besides, the growth in the test with A498 renal is 86.3%; in the test with MOLT-4 leukemia, 27.3%.

Turning to `COc1ccc(-c2nc3c(c(C)nn3-c3ccc(F)cc3)c(=O)[nH]2)cc1`, the growth with SK-MEL-2 melanoma is 92.3%; in the test on EKVX NSCLC it was 81.6%; in the test with SN12C renal it was 56.9%; in the test on UO-31 renal, 52.1%; in the test on TK-10 renal it was 65.8%; with ACHN renal, 6.33% (active). The growth is 86.9% in the test on CCRF-CEM leukemia and 98.1% in the test on MOLT-4 leukemia.

As for `Cn1cc(-c2nc(-c3c[nH]c4ncccc34)cs2)c2cc(Cl)ccc21`, the growth with SK-MEL-2 melanoma was 60.4%; in the test with EKVX NSCLC, 41.8%; in the test on SN12C renal it was 54%; in the test with TK-10 renal it was 43.1%; in the test with ACHN renal, 30%; with CAKI-1 renal it was 36.5%. Besides, the growth with A498 renal is 74.7%; with CCRF-CEM leukemia it was 33.8%; in the test on MOLT-4 leukemia it was 37.9%.
